For experiment [1], the target named is Lysosomal acid glucosylceramidase (Homo sapiens) (UniProt P04062). Nature of the experiment: Glucocerebrosidase-p2 (AID 348; in the data active = potency below about 10 µM; also: potency is read from the fitted curve at half-maximal effect). The conditions noted are these: purified GBA, blue fluorogenic substrate, 40 min. Put shortly:
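Compounds titrated from 0.6 nM upwards against 0.2 nM enzyme in pH 5.9 citric acid/KH2PO4, taurocholate, tween-20; blue fluorogenic substrate 80 uM, 40 min room temperature, stopped and read Ex 365/Em 440 for AC50.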

Experiment [2] can be described thus: AP1 Signaling Pathway (AID 357).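 Also: ME-180 reporter cells stimulated with EGF at its EC50 level; % is scaled to controls: 0 for no effect and ±100 for the full control effect.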 The following applies: ME-180 AP-1-bla reporter, EGF-induced, beta-lactamase ratio, 5 h; at 7.69 µM (top of the series) unless noted. In a few lines:
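In this screen, ME-180 cells in Opti-MEM with 0.5% dialyzed FBS received EC50 EGF and compound titrations for 5 h. AP-1 reporter beta-lactamase was detected via CCF4 ratio, giving AC50 for positive and negative modulators.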

For experiment [3], the target named is Cytochrome P450 1A2 (Homo sapiens) (UniProt P05177). Kind of experiment: p450-cyp1a2 (AID 410; calls by dose curve; also: potency is read from the fitted curve at half-maximal effect). The following applies: recombinant CYP1A2, luciferin-ME demethylation, luminescence; series mostly up to 11.4 µM. Put shortly: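 Human CYP1A2 (20nM) demethylated Luciferin-ME at its Km (100uM) in 100mM KPO4. After 10 min compound preincubation, NADPH regeneration ran the reaction 60 min at room temperature. Luciferin was read by luminescence, normalized to 57 uM furafylline.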
Chain of Cytochrome P450 1A2 (Homo sapiens) (P05177 whole entry, looked up): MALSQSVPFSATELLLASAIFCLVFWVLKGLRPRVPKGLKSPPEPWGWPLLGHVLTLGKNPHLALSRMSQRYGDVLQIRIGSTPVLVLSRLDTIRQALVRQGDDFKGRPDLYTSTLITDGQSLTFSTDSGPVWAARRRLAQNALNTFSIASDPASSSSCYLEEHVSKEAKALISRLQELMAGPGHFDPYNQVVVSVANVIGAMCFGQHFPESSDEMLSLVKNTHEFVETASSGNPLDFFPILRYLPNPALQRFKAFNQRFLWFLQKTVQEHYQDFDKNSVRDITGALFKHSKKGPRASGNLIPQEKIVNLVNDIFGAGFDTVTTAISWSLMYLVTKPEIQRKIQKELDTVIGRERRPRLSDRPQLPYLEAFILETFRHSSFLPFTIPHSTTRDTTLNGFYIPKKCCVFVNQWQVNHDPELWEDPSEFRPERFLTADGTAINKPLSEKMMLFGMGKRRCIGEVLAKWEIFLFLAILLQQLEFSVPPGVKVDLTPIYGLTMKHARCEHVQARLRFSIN

Experiment [4] can be described thus: NFAT Signaling Pathway (AID 444).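 Also: carbachol stimulus at about its EC50 of 1 µM final; % is scaled to controls: 0 for no effect and ±100 for the full control effect.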 The conditions noted are these: Jurkat NFAT-bla M1, carbachol, beta-lactamase ratio, 5 h; at 7.69 µM (top of the series) unless noted. In a few lines: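 Jurkat cells carrying an NFAT-driven β-lactamase reporter and co-transfected muscarinic M1 receptor were treated with compound plus carbachol (1 uM final, an EC50 level) for 5 h at 37 °C. CCF4 loading followed for 1 h at RT; 460/530 nm ratio gave %activity.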

Experiment [5] can be described thus: Stat Signaling Pathway (AID 446).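 Also: ME-180 cervical cancer cells given 40 pM IL-6 alongside compound; SIE-controlled beta-lactamase reporter measured as 460/530 nm FRET emission ratio; % is scaled to controls: 0 for no effect and ±100 for the full control effect.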 The conditions noted are these: ME-180 SIE beta-lactamase reporter, IL-6 stimulated, 5 h; at 7.69 µM (top of the series) unless noted. Put shortly:
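Reporter line: ME-180 cervical carcinoma, SIE-beta-lactamase. Treatment: compound with 40 pM IL-6, 5 hrs, 37 C, in low-serum OPTI-MEM with 10 mM HEPES pH 7.3. Detection: 460/530 nm fluorescence.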

The target in experiment [6] is Glucocorticoid receptor (Homo sapiens) (UniProt P04150). Nature of the experiment: GR-GFP Redistribution (AID 450;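 active = compounds whose dose series gives a full or clear partial fitted curve of increased nuclear translocation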; also: potency is read from the fitted curve at half-maximal effect). The conditions noted are these: U2OS GR-GFP nuclear translocation, laser cytometry, 2 h.
Chain of Glucocorticoid receptor (Homo sapiens) (P04150 whole entry, looked up, the tested form may be a part): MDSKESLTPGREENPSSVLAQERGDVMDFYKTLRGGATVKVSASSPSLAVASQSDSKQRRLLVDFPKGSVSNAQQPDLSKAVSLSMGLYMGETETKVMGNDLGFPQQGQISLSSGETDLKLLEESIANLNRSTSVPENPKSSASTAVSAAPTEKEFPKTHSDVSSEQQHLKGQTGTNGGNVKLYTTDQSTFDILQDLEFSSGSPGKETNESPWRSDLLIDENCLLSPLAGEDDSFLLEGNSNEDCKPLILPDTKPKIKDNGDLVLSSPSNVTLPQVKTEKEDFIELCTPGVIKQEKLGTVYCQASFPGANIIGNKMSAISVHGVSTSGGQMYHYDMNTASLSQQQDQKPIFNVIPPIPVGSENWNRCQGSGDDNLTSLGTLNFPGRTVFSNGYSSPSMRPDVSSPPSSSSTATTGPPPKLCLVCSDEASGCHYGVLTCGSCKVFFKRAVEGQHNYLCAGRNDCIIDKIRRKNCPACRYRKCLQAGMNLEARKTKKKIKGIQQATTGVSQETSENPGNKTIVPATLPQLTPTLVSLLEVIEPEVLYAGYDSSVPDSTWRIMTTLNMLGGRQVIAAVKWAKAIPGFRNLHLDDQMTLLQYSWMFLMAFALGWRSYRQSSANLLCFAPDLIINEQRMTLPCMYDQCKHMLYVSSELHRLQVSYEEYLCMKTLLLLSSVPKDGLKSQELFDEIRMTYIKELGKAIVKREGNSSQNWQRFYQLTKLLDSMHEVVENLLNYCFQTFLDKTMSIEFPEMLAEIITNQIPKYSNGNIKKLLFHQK
Experiment [7] shares this target. Nature of the experiment: GR-EFC Redistribution (AID 451; calls by dose curve; also: potency is read from the fitted curve at half-maximal effect). The following applies: CHO-K1 GR-EFC translocation, beta-gal luminescence, 2 h. In a few lines: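 CHO-K1 cells stably expressing nuclear-localized β-gal enzyme acceptor and GR fused C-terminally to the enzyme donor fragment; ligand-driven nuclear translocation restores β-gal by complementation. Compounds titrated up to 46 uM final, 2 h at 37 °C; luminescence read.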

The target in experiment [8] is Mitogen-activated protein kinase 10 (Mus musculus) (UniProt Q61831). Kind of experiment: JNK3 AlphaScreen Assay (AID 530).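 Also: kinase came from lysate of stimulated human HepG2 cells; % is scaled to controls: 0 for no effect and ±100 for the full control effect.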 The conditions noted are these: JNK3 lysate, c-Jun phosphorylation; series mostly up to 11.4 µM. In a few lines: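 JNK3 came from HepG2 lysates pre-activated with IL-1beta and TNF-alpha and phosphorylated biotinylated GST-cJun (1-79) at 10 uM ATP, pH 7.6, room temperature. Compounds were titrated. AlphaScreen signal used anti-phospho-cJun (Ser73) antibody.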
On the technique in general: Bead proximity is the source of the signal in Alpha formats.

Experiment [9] has as its target 3',5'-cyclic-AMP phosphodiesterase 4B (Homo sapiens) (UniProt Q07343). Kind of experiment: qHTS Assay for Inhibitors of PDE-IV (AID 607; active = well fitted activation curve with a large enough effect in the main read-out, with a control signal flat, not every such curve was filed as active; also: % of control where 0% means no effect). The conditions noted are these: HEK293 ACTOne CNG channel cells, membrane potential fluorescence; series mostly up to 22.9 µM. Put shortly: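 Cell-based read-out of cAMP via a modified cyclic nucleotide-gated channel and membrane potential dye (535/590 nm) in HEK293 cells expressing PDE4 endogenously. Compounds tested up to 22.9 uM final; 100 uM RO 20-1724 reference.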
(qHTS replaces the single test concentration by a dilution series.)

A short description of experiment [10]: qHTS Assay for Identification of Small Molecule Agonists for Hypoxia Response Element Signaling Pathway (AID 914; active = well fitted activation curve with a large enough effect in the signal ratio, with a control signal flat, not every such curve was filed as active; the % refers to the signal ratio; also: % of control where 0% means no effect). The following applies: ME-180 (cervical carcinoma) HRE-bla reporter, beta-lactamase ratio, CoCl2, 17 h; activation: hits give high values. In a few lines:
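Reporter activity (beta-lactamase, CCF4 460nm/530nm ratio) in HRE-bla ME-180 cells is recorded after 17 h compound exposure with EC50 CoCl2 at 37 degrees Celsius. AC50 values come from titration data.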

The target of experiment [11] is Cytochrome P450 2C19 (Homo sapiens) (UniProt P33261). Nature of the experiment: qHTS Assay for Inhibitors and Substrates of Cytochrome P450 2C19 (AID 899; active = well fitted inhibition curve with a large enough effect; also: nearly all actives have a fitted effect of over 60% in size; also: potency is read from the fitted curve at half-maximal effect). The following applies: recombinant CYP2C19, luciferin-H EGE luminescence; series mostly up to 11.4 µM. In a few lines:
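Human CYP2C19 (5nM) with Luciferin-H EGE at 10uM (its KM) in 50mM KPO4 was preincubated with compound for 10 min at 37C. NADPH regeneration started a 60 min 37C reaction. Luciferin was read by luminescence, normalized to 57uM ketoconazole.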

A number with no mark means an inactive call. Results filed as inconclusive are left out. Active and inactive are the calls of the source. Unless noted, calls follow the shape of the dose curve; as a rule, active = well fitted curve in either direction with a large enough effect (not every such curve was filed as active); inconclusive = small, poorly fitted or top-dose-only effect, or another doubt; inactive = flat fitted curve, though single readings scatter.

Chain of Cytochrome P450 2C19 (Homo sapiens) (P33261 whole entry, looked up): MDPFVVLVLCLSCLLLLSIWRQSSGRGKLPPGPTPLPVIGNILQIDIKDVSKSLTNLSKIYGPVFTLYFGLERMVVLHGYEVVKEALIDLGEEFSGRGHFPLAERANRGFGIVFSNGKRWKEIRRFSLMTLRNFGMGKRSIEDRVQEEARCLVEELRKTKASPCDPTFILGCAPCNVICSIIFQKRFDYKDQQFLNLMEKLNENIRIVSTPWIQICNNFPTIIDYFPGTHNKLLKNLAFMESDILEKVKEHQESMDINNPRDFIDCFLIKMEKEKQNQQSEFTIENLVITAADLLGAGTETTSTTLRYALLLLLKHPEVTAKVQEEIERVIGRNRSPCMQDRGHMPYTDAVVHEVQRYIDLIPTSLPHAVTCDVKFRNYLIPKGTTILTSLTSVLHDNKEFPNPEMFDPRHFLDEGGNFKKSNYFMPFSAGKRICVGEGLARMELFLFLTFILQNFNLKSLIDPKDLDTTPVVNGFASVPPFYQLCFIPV
Chain of 3',5'-cyclic-AMP phosphodiesterase 4B (Homo sapiens) (Q07343 whole entry, looked up): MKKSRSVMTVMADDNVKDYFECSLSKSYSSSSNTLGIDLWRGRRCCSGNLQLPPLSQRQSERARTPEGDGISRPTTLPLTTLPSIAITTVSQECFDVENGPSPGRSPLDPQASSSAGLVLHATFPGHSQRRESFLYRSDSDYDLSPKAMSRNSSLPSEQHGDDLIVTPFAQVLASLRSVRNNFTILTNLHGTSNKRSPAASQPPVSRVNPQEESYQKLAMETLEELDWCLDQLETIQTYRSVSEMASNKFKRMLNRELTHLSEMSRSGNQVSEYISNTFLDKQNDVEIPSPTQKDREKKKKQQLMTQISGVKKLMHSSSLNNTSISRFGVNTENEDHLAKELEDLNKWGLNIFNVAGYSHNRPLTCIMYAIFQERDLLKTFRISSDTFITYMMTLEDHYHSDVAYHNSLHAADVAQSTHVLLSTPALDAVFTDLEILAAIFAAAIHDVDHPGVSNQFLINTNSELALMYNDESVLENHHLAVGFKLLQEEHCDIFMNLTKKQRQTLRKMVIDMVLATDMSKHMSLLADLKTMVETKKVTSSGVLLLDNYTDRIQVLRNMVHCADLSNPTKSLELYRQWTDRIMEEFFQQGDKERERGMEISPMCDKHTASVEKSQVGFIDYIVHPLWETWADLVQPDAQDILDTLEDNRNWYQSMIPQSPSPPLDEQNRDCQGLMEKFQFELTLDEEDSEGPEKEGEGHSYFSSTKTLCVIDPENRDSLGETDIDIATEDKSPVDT
Chain of Lysosomal acid glucosylceramidase (Homo sapiens) (P04062 whole entry, looked up): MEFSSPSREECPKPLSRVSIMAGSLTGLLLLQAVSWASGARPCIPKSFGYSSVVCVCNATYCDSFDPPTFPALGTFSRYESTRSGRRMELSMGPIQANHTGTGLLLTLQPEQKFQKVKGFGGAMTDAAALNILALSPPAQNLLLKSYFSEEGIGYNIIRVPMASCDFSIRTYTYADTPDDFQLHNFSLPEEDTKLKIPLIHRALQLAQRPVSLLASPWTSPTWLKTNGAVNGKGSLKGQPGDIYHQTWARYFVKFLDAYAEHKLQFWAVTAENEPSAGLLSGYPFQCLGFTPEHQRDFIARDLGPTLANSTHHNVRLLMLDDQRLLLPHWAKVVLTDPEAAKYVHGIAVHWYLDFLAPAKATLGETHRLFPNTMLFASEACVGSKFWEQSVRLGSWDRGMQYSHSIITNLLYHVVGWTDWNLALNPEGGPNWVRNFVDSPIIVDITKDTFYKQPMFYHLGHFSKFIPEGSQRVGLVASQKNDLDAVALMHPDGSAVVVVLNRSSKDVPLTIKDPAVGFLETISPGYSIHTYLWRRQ

In the case of `NS(=O)(=O)c1ccc(N=Nc2ccc(O)c(C(=O)O)c2)cc1`, the Potency was more than 11.4 µM in experiment [1], more than 46 µM in experiment [6] and more than 9.22 µM in experiment [7]. The activity change, negative = inhibition in experiment [2] is -0.844%; in experiment [4] it was -4.82%. Further, the Potency entry in experiment [3], in experiment [8] and in [9] was “inactive” throughout. In addition, the activity, negative = inhibition in [5] is -2.97%. Further, the activation in [10] was 12.3%.

Take `C[C@@H]1NCC[C@H](CC(=O)O)[C@H]1CC(=O)O`: the values for the Potency in [1], in experiment [6] and in experiment [7] were more than 11.4 µM, more than 46 µM and more than 9.22 µM, respectively. Further, the activity change, negative = inhibition in [2] was 8.61%; in experiment [4], -12%. Moreover, the Potency entry in [3], in [8] and in experiment [9] was “inactive” in each case. The activity, negative = inhibition in experiment [5] was 8.09%. Moreover, in experiment [10], the activation was 3.32%.

Turning to `Clc1nc(NCCc2ccccc2)c2ncn(-c3ccccc3)c2n1`, the Potency in experiment [1] was more than 11.4 µM; in experiment [3], 0.501 µM (active); in [6], more than 46 µM; in experiment [7] it was more than 9.22 µM; in experiment [11] it was 0.501 µM (active). The activity change, negative = inhibition in experiment [2] was -9.15%; in experiment [4], -0.663%. Besides, the activity, negative = inhibition in experiment [5] was -22.9%. Also, the Potency result in experiment [8] and in [9] was “inactive” each time.

For `CC(C)C(O)(C(C)C)C(C)C`, the Potency in [1] is more than 11.4 µM; in [6], more than 46 µM; in experiment [7] it was more than 9.22 µM. Also, the activity change, negative = inhibition is 7.29% in experiment [2] and 3.44% in [4]. Further, the Potency result in experiment [3], in [8], in experiment [9] and in experiment [11] was “inactive” each time. Besides, the activity, negative = inhibition in experiment [5] was 13.2%.

Take `CN[C@@H]1NC(=O)c2ccccc2N1Cc1ccc(F)cc1`: the results for the Potency in [1], in experiment [6] and in experiment [7] were more than 11.4 µM, more than 46 µM and more than 9.22 µM, respectively. Besides, the activity change, negative = inhibition is 4.91% in experiment [2], -7.6% [at 2.29 µM] in [3] and 7.06% in [4]. Also, in experiment [5], the activity, negative = inhibition was 4.09%. Moreover, the Potency entry in experiment [8] and in experiment [9] was “inactive” throughout. Besides, the activation in experiment [10] was -6.12%.

Consider `C[C@@](N)(/C=C\c1ccccc1)C(=O)O`, for which the Potency in [1] was more than 11.4 µM; in experiment [6], more than 46 µM; in experiment [7], more than 9.22 µM. Moreover, the activity change, negative = inhibition in experiment [2] was -1.95%; in experiment [4] it was 12%. The Potency result in experiment [3], in experiment [8] and in experiment [9] was “inactive” throughout. The activity, negative = inhibition in experiment [5] was -3.44%. The activation in experiment [10] is -2.86%.

For the compound `Cc1c(NC(=O)Nc2c(Cl)cccc2Cl)c(=O)n(-c2ccccc2)n1C`, the Potency was more than 11.4 µM in experiment [1], more than 46 µM in experiment [6] and more than 9.22 µM in experiment [7]. Moreover, the activity change, negative = inhibition in experiment [2] is 4.18%; in experiment [4], -0.333%. Besides, the Potency entry in experiment [3], in experiment [8] and in [9] was “inactive” in each case. Also, the activity, negative = inhibition in experiment [5] is -1.35%. Besides, the activation in experiment [10] was -3.31%.

For the compound `COc1ccc2nc(NCN3C(=O)c4ccccc4C3=O)sc2c1`, the Potency in experiment [1] is more than 11.4 µM; in experiment [3], 3.98 µM (active); in [6], more than 46 µM; in experiment [7], more than 9.22 µM; in [11], 2.51 µM (active). Moreover, the activity change, negative = inhibition in [2] was 2.48%; in experiment [4] it was -16%. Further, in [5], the activity, negative = inhibition is 10.9%. In addition, the Potency result in experiment [8] and in experiment [9] was “inactive” throughout.

In the case of `Cc1c(C(=O)O)nc(/C=C\C(=O)O)[nH]c1=O`, the Potency in experiment [1] was more than 11.4 µM; in experiment [6] it was more than 46 µM; in experiment [7], more than 9.22 µM. In addition, the activity change, negative = inhibition in experiment [2] is 11.1%; in experiment [4], 3.17%. Further, the Potency result in [3], in [8] and in [9] was “inactive” throughout. For the same compound, the activity, negative = inhibition in experiment [5] is 21.1%. Also, the activation in experiment [10] is 12.3%.

In the case of `CCOC(=O)C(C)(C)[C@H](O)C(C)C`, the Potency in experiment [1] was more than 11.4 µM; in experiment [6], more than 46 µM; in [7] it was more than 9.22 µM. Further, the values for the activity change, negative = inhibition in experiment [2] and in [4] were -4.38% and 6.94%, respectively. Besides, the Potency entry in experiment [3], in experiment [8] and in [9] was “inactive” in each case. The activity, negative = inhibition in experiment [5] is -3.53%. The activation in [10] was 11.4%.

On to `CN(C)Cc1ccc(C(C)(C)C)cc1-c1cc(C(C)(C)C)ccc1CN(C)C`, for which the Potency in [1] was more than 11.4 µM; in [3], 3.98 µM (active); in experiment [6], more than 46 µM; in experiment [7], more than 9.22 µM. Moreover, the figures for the activity change, negative = inhibition in experiment [2] and in experiment [4] were -1.36% and 6.36%, respectively. Besides, in [5], the activity, negative = inhibition is -4.38%. The Potency entry in experiment [8], in experiment [9] and in experiment [11] was “inactive” each time.

With `OCCCSCCO`, the Potency in [1] is more than 11.4 µM; in experiment [6] it was more than 46 µM; in experiment [7], more than 9.22 µM. Moreover, the figures for the activity change, negative = inhibition in experiment [2], in [3] and in [4] were 5.52%, -19.1% [at 2.29 µM] and 7.44%, respectively. The activity, negative = inhibition in [5] is -0.432%. Moreover, the Potency result in experiment [8] and in experiment [9] was “inactive” in each case. Also, in experiment [10], the activation is 7.65%.

On to `CC(C)CCC[C@@H](C)[C@@H]1CC[C@@H]2[C@H]3CC[C@H]4C[C@@H](N)CC[C@@]4(C)[C@@H]3CC[C@]21C`, for which the Potency in experiment [1] is more than 11.4 µM; in experiment [6] it was more than 46 µM; in experiment [7] it was more than 9.22 µM. The activity change, negative = inhibition is 13.1% in experiment [2] and 26.8% in experiment [4]. For the same compound, the Potency result in experiment [3], in experiment [8] and in [9] was “inactive” in each case. Besides, the activity, negative = inhibition in experiment [5] was 11.5%. In [10], the activation is 7.37%.

Turning to `O=S(=O)(c1ccccc1)N1CN2CN(C1)CN(S(=O)(=O)c1ccccc1)C2`, the Potency is more than 11.4 µM in experiment [1], more than 46 µM in experiment [6] and more than 9.22 µM in experiment [7]. The activity change, negative = inhibition in [2] was -16.9%; in experiment [4], -4.88%. For the same compound, the Potency result in experiment [3], in experiment [8] and in experiment [9] was “inactive” in each case. The activity, negative = inhibition in experiment [5] was -0.275%. Besides, the activation in [10] was -1.12%.

For `Nc1nc(-c2cccc([N+](=O)[O-])c2)cc(-c2cc(-c3cccc([N+](=O)[O-])c3)nc(N)n2)n1`, the Potency in [1] was more than 11.4 µM; in experiment [6], more than 46 µM; in experiment [7] it was more than 9.22 µM. For the same compound, the activity change, negative = inhibition in [2] is -0.341%; in experiment [3], 0.3% [at 2.29 µM]; in experiment [4], 6.8%. The activity, negative = inhibition in [5] is 3.52%. In addition, the Potency result in experiment [8] and in [9] was “inactive” each time. In addition, the activation in [10] is 18.2%.

For the origin of these results see PubChem BioAssay (NCATS).
